How the values were obtained:
Test in all cases: log2 ratio of Biotin-Ahx-Ub-VS probe labelling (fragment/DMSO); higher = less target engagement (more negative = stronger competition), active = hit call of the paper (q ≤ 0.05, log2 ratio ≤ -1)
Conditions in all cases: compound concentration: 200 uM; treatment time: 3 h
ALG13 = target: T1, ALG13 (UniProt Q9NP73)
T1 sequence (whole entry): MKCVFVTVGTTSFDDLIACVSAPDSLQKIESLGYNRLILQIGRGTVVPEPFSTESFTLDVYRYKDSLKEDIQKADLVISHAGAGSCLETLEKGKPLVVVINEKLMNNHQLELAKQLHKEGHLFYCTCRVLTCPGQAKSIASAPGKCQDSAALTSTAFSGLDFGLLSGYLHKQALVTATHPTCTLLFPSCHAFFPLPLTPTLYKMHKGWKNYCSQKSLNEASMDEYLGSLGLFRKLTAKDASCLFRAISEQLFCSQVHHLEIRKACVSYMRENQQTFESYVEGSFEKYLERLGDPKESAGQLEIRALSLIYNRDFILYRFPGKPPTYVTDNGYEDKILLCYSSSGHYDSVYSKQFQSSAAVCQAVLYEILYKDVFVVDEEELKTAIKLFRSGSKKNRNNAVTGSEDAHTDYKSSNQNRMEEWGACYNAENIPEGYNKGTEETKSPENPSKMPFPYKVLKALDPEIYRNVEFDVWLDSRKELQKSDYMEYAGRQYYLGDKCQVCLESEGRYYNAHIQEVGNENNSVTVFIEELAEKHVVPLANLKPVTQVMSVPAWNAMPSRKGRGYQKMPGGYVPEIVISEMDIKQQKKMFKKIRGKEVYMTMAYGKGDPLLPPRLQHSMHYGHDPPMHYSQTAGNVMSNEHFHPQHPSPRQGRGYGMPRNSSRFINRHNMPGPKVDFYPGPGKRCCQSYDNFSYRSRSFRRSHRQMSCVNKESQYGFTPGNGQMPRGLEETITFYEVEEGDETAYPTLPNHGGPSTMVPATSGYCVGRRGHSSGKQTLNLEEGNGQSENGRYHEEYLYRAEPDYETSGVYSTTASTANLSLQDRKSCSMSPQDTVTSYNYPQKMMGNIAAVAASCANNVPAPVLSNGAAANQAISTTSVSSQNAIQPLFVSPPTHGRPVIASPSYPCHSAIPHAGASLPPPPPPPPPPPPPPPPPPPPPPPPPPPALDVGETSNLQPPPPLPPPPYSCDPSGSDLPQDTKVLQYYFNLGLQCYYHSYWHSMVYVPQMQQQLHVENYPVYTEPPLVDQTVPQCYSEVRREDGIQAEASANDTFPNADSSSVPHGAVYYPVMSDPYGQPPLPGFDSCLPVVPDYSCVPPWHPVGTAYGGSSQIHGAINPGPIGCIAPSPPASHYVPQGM
In short: (§1)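 In triplicate, 495 µg of HEK293T lysate per sample was incubated with fragment at 200 µM or vehicle for 3 h. Biotin-Ahx-Ub-VS was then added to 0.5 µM final for 1 h, and labelled DUBs were captured with NeutrAvidin, digested with LysC and trypsin, and measured by diaPASEF LC-MS/MS. Data are average log2 fragment/vehicle ratios by unpaired t-test from global-median-normalised Spectronaut label-free quantities, restricted to proteins with ≥2 unique peptides.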

ATXN3 = ATXN3 (UniProt P54252)
In short: as §1

BAP1 = target: T2, BAP1 (UniProt Q92560)
T2 sequence (whole entry): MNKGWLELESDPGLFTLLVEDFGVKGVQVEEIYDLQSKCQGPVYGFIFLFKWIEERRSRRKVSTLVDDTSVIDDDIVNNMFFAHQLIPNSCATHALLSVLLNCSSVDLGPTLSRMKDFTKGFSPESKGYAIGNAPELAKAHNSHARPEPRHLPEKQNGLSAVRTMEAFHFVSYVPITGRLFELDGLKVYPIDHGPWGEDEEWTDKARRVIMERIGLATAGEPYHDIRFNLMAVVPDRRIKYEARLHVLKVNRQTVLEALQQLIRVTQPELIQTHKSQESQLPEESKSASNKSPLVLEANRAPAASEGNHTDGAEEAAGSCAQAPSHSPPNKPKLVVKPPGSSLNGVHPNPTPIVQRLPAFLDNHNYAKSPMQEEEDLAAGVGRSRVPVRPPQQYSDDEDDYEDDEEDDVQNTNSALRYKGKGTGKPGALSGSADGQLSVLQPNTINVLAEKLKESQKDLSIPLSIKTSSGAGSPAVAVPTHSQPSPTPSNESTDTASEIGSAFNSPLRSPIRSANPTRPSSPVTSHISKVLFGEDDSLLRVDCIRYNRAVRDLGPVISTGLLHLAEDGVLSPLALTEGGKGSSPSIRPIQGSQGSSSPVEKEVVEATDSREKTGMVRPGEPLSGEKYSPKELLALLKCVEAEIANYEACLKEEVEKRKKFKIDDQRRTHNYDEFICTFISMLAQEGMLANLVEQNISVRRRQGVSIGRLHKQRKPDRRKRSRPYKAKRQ
In short: as §1

EIF3F = EIF3F (UniProt O00303)
In short: as §1

EIF3H = EIF3H (UniProt O15372)
In short: as §1

FAM105A = target: T3, FAM105A (UniProt Q9NUU6)
T3 sequence (whole entry): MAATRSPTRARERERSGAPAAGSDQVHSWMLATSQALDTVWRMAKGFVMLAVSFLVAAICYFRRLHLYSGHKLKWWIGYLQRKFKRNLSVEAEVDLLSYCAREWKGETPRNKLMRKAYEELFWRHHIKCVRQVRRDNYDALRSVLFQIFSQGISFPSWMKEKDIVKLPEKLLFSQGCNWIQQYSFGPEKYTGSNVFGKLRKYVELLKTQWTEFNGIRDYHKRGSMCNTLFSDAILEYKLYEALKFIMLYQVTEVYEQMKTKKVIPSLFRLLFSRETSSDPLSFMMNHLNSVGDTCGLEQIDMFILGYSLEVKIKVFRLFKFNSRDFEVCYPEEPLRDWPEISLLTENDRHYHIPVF
In short: as §1

OTUB1 = OTUB1 (UniProt Q96FW1)
In short: as §1

OTUD4 = target: T4, OTUD4 (UniProt Q01804)
T4 sequence (whole entry): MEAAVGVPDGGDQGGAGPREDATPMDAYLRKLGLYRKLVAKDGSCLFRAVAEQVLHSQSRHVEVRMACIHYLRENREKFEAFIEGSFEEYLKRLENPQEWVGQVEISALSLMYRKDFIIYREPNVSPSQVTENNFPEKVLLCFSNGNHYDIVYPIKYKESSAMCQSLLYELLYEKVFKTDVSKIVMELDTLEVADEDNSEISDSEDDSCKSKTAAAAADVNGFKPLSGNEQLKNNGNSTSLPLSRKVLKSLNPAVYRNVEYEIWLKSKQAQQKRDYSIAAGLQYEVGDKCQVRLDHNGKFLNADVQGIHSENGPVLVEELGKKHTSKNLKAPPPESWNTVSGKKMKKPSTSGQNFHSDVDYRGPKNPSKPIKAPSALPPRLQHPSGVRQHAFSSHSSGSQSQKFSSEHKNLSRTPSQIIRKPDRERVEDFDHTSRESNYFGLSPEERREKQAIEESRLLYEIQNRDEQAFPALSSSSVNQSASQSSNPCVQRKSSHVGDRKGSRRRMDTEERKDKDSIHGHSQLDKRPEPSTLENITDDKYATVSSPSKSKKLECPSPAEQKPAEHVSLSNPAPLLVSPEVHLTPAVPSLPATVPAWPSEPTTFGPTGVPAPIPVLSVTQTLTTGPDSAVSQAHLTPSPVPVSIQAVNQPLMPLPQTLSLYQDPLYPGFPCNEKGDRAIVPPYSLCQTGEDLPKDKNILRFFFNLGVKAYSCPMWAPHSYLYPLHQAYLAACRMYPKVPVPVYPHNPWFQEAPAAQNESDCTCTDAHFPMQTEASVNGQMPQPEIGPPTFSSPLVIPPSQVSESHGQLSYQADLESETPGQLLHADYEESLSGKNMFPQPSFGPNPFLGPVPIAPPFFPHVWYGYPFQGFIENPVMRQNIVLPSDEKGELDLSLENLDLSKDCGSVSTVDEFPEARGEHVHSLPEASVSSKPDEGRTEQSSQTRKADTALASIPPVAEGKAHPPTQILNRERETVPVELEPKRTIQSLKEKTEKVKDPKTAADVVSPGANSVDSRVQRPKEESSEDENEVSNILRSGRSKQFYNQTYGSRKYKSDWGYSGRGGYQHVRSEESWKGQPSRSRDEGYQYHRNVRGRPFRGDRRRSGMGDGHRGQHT
In short: as §1

OTUD5 = target: T5, OTUD5 (UniProt Q96G74)
T5 sequence (whole entry): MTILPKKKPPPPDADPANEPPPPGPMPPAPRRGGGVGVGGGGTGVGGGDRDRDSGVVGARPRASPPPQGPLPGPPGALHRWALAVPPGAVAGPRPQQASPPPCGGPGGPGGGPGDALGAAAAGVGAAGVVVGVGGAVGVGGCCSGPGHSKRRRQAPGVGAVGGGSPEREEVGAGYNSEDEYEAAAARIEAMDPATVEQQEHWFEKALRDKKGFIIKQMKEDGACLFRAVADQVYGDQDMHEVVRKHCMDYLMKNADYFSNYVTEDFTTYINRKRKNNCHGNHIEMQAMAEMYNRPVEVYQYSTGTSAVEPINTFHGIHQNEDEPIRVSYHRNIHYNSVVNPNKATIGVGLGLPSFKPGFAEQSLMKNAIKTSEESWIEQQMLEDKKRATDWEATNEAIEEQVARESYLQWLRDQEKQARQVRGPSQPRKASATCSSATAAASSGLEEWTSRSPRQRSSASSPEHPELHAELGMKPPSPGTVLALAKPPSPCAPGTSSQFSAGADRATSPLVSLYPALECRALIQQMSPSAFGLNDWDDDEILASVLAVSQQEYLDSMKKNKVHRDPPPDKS
In short: as §1

Measured: log2 ratio of Biotin-Ahx-Ub-VS probe labelling

ATXN3, sequence (P54252 whole entry): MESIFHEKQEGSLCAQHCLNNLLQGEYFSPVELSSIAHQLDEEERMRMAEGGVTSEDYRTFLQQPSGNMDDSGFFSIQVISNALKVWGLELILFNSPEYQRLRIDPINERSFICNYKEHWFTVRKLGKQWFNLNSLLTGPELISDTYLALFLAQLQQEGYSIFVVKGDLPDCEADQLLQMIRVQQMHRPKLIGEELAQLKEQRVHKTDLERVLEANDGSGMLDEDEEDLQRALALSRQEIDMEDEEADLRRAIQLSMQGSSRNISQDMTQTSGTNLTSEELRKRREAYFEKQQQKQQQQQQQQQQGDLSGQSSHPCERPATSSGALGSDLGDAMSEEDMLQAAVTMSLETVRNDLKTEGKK
OTUB1, sequence (Q96FW1 whole entry): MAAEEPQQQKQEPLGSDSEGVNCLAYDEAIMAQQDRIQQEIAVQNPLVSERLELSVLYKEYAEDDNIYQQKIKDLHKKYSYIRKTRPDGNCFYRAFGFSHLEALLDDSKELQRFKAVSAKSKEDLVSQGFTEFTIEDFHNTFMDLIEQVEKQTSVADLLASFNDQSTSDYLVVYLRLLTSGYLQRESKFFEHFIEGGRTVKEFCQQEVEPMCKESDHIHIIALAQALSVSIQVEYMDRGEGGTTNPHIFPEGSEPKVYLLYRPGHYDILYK
EIF3H, sequence (O15372 whole entry): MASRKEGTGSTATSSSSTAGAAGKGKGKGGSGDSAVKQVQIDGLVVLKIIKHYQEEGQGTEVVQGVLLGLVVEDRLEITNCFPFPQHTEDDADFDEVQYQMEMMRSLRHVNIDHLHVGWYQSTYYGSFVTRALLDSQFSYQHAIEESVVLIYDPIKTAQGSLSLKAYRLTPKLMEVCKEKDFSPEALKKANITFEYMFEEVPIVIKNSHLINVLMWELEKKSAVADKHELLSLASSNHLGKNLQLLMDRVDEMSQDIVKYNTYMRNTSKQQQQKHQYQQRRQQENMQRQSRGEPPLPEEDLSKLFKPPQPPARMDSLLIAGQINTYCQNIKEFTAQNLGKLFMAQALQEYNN
EIF3F, sequence (O00303 whole entry): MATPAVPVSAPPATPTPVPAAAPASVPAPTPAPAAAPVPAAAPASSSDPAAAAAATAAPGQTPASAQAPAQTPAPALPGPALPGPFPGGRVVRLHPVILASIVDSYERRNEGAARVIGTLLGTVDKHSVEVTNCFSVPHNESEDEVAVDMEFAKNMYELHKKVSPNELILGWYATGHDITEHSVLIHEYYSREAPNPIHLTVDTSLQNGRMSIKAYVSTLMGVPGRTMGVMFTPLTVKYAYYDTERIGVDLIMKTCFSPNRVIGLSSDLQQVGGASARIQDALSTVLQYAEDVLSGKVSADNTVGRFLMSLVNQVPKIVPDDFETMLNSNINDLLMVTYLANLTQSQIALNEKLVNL

Cl.Cn1ncc2c1CC(NC(=O)CCl)CC2 (centres undefined)
inactive: ALG13 0.027 | ATXN3 -0.0274 | EIF3F -0.121 | EIF3H -0.266 | FAM105A 0.307 | OTUB1 -0.112 | OTUD4 -0.464 | OTUD5 0.000518
active: BAP1 -1.1

— the supplement of paper PMC11732987, “Enantioselective OTUD7B fragment discovery through chemoproteomics screening and high-throughput optimisation” (Communications Chemistry, 2025)
